Values joined by “and” are separate entries in the source; they are usually repeats but may differ in a detail not shown here. Equal entries are not always repeated. Records with an inconclusive call do not appear. Where a call stands in place of a potency, no number is given. Active and inactive are the calls of the source. Unless noted, calls follow the shape of the dose curve; as a rule, active = well fitted curve in the direction sought with a large enough effect in the repeat runs; inconclusive = weak or mixed curves; inactive = no such curve, though single readings can be large; an effect the other way counts as inactive or inconclusive.
Experiments:
[1] = molecular target: Cytochrome P450 2D6 (Homo sapiens) (UniProt P10635); test: Cytochrome P450 family 2 subfamily D member 6 (CYP2D6) small molecule antagonists: luciferase biochemical (cell-free) qHTS assay (AID 1645840); also: nearly all actives have a fitted effect of over 55% in size; also: potency is read from the fitted curve at half-maximal effect
Cytochrome P450 2D6 (Homo sapiens), sequence (P10635 whole entry, looked up): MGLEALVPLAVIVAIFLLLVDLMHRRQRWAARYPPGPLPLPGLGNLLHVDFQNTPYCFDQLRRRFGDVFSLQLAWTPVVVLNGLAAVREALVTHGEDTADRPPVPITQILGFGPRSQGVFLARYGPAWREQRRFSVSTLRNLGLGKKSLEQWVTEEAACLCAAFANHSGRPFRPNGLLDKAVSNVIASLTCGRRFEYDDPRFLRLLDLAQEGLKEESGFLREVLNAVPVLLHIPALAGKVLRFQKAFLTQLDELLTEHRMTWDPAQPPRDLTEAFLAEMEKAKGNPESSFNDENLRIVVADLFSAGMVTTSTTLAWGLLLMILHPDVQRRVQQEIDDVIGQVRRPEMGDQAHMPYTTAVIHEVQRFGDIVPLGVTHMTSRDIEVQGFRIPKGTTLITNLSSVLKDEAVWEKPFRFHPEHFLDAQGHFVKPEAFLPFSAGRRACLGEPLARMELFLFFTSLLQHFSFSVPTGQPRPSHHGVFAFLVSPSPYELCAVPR
Summary of the method: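 P450-Glo CYP2D6 system: proluciferin substrate converted by enzyme to luciferin, read by luminescence proportional to activity. Enzyme-substrate mix with compound 10 min at room temperature, then NADPH regeneration 1 h before detection reagent.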

[2] = molecular target: Cytochrome P450 2C9 (Homo sapiens) (UniProt P11712); test: Cytochrome P450 family 2 subfamily C member 9 (CYP2C9) small molecule antagonists: luciferase biochemical (cell-free) qHTS assay (AID 1645842); also: nearly all actives have a fitted effect of over 55% in size; also: potency is read from the fitted curve at half-maximal effect
Cytochrome P450 2C9 (Homo sapiens), sequence (P11712 whole entry, looked up): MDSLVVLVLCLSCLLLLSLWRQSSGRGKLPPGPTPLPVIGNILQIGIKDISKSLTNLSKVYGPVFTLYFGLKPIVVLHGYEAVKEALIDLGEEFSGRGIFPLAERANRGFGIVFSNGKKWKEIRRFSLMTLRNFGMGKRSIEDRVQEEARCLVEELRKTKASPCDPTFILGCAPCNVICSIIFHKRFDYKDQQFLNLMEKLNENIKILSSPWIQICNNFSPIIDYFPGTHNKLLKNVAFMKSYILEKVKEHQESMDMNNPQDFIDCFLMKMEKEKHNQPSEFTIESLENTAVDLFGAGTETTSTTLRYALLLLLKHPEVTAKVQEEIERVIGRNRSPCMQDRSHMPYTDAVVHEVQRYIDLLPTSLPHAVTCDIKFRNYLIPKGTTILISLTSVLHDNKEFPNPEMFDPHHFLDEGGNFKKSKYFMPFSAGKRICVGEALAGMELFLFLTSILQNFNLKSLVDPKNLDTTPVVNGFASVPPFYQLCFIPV
Summary of the method: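 P450-Glo CYP2C9 system: proluciferin substrate with enzyme in mix containing 0.4% BSA, 10 min at room temperature, then NADPH regeneration solution added and incubated 1 h at 37C. Detection reagent stopped reaction; luminescence read after 20 min as RLU.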

[3] = A High-Content qHTS Against Drug Library for the Identification of Small Molecules that Inhibit DYT1 Early Onset Primary Dystonia-Associated Cell Pathology (AID 1645839; calls by dose curve; also: potency is read from the fitted curve at half-maximal effect)
Description: Nicole Calakos M.D., Ph.D.
Duke University School of Medicine, Durham, NC
In DYT1 dystonia due to delGAG in the TOR1A gene, there is a robust and widely replicated finding of TorsinA protein mislocalization caused when the mutant protein is in excess of the wildtype protein (1-7). Stable HEK293 cell lines were created that replicate this phenomenon. Inducible expression of an EGFP-hu delE TorsinA encoding cDNA causes pronounced punctate cellular distribution. […] This phenotypic difference in EGFP-huTorsinA fusion protein distribution serves as an indicator of cell pathology. […] RNAi screen results with the assay were validated in DYT1 patient cell phenotypes, intersected with a known dystonia gene, and led to discovery of new human genetic dystonia associations.
The bioassay described herein is a high-content image screen with two readouts. The "%pathology" readout is the primary qHTS data channel, while the "cellcount" is the counterscreen qHTS channel. Desired active compounds are those that show inhibition in %pathology channel but no activity or minimal toxicity in cellcount readout.
1. Kustedjo, K., Bracey, M.H., and Cravatt, B.F. (2000). […] J. Biol. Chem. 275, 27933 - 27939.
2. Bragg, D.C., Kaufman, C.A., Kock, N., and Breakefield, X.O. (2004). Inhibition of N-linked glycosylation prevents inclusion formation by the dystonia-related mutant form of torsinA. Mol. Cell. Neurosci. 27, 417 - 426.
3. Gonzalez-Alegre, P., and Paulson, H.L. (2004). Aberrant Cellular Behavior of Mutant TorsinA Implicates Nuclear Envelope Dysfunction in DYT1 Dystonia. J. Neurosci. 24, 2593 - 2601.
4. Goodchild, R.E., and Dauer, W.T. (2004). Mislocalization to the nuclear envelope: an effect of the dystonia-causing torsinA mutation. Proc. Natl. Acad. Sci. U. S. A. 101, 847 - 852.
5. Kock, N., Allchorne, A.J., Sena-Esteves, M., Woolf, C.J., and Breakefield, X.O. (2006). RNAi blocks DYT1 mutant torsinA inclusions in neurons. Neurosci. Lett. 395, 201 - 205.
6. Hewett, J.W., Nery, F.C., Niland, B., Ge, P., Tan, P., Hadwiger, P., Tannous, B.A., Sah, D.W.Y., and Breakefield, X.O. (2008). siRNA knock-down of mutant torsinA restores processing through secretory pathway in DYT1 dystonia cells. Hum. Mol. Genet. 17, 1436 - 1445.
7. Calakos, N., Patel, V.D., Gottron, M., Wang, G., Tran-Viet, K.N., Brewington, D., Beyer, J.L., Steffens, D.C., Krishnan, R.R., and Zuchner, S. (2010). Functional evidence implicating a novel TOR1A mutation in idiopathic, late-onset focal dystonia. J. Med. Genet. 47, 646 - 650.
8. Rittiner* JE, Caffall* ZF, Hernandez-Martinez R, Sanderson SM, Pearson JL, Tsukayama KK, Liu AY, Xiao C, Tracy S, Shipman MK, Hickey P, Johnson J, Scott B, Stacy M, Saunders-Pullman R, Bressman S, Simonyan K, Sharma N, Ozelius LJ, Cirulli ET, Calakos N. Functional Genomic Analyses of Mendelian and Sporadic Disease Identify Impaired eIF2alpha Signaling as a Generalizable Mechanism for Dystonia. Neuron. 2016 Dec 21;92(6):1238-1251. doi: 10.1016/j.neuron.2016.11.012. Epub 2016 Dec 8. PMID: 27939583; PMCID: PMC5320521.
High-content, High-throughput Drug Screening Assay
The TorsinA mislocalization assay was modified from the previously published assay to accommodate compound testing in 1536 well format.1 Briefly, Flp-In T-REx 293 cells from Invitrogen in which a single copy of a cDNA is recombined into a specific genomic locus was used to create tetracycline-inducible expression of cDNA encoding either EGFP-hTOR1A (WT) or EGFP-delE hTOR1A (DYT1). […]

[4] = molecular target: Cytochrome P450 3A4 (Homo sapiens) (UniProt P08684); test: Cytochrome P450 family 3 subfamily A member 4 (CYP3A4) small molecule antagonists: luciferase qHTS assay (AID 1645841); also: nearly all actives have a fitted effect of over 45% in size; also: potency is read from the fitted curve at half-maximal effect
Cytochrome P450 3A4 (Homo sapiens), sequence (P08684 whole entry, looked up): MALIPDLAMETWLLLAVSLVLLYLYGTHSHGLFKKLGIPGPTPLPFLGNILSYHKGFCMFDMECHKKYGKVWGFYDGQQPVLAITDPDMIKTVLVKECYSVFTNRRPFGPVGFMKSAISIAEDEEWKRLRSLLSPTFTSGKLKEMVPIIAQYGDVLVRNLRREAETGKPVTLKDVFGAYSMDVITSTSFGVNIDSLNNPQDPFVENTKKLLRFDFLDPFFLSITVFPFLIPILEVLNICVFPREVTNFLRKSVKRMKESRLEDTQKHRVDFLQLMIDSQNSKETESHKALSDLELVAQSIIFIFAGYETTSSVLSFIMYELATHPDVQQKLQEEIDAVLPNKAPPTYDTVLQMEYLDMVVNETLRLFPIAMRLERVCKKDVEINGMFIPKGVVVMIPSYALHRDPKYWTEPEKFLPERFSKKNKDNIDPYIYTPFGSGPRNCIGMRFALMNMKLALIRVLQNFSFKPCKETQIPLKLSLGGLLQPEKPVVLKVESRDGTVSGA
Summary of the method: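 P450-Glo CYP3A4 enzyme with proluciferin substrate preincubated 10 min with compound at room temperature, then NADPH regeneration 1 h. Luciferin detection reagent added for 20 min; luminescence recorded. Ketoconazole positive control.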

[5] = Primary qHTS for inhibitors of nuclear receptor binding SET domain protein 2 (NSD2) in an isogenic RCH-ACV NSD2 p.E1099K mutant (9B) (AID 1645876; active = well fitted curve in the direction sought with a large enough effect; an effect the other way counts as inactive or inconclusive; also: nearly all actives have a fitted effect of over 70% in size; also: potency is read from the fitted curve at half-maximal effect)
[6] = Primary qHTS for inhibitors of nuclear receptor binding SET domain protein 2 (NSD2) in an RCH-ACV wild type WT cells (2C) (AID 1645877; active = well fitted curve in the direction sought with a large enough effect; an effect the other way counts as inactive or inconclusive; also: nearly all actives have a fitted effect of over 70% in size; also: potency is read from the fitted curve at half-maximal effect)
[7] = Primary qHTS for small molecule stabilizers of the endoplasmic reticulum resident proteome: Secreted ER Calcium Modulated Protein (SERCaMP) assay (AID 1508630; active = well fitted curve in the direction sought with a large enough effect; an effect the other way counts as inactive or inconclusive)
Summary of the method: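 The SH-SY5Y reporter protocol was run at 3 concentrations up to 38.3 uM (primary) or 11 concentrations (follow-up): 16 h compound, 100 nM thapsigargin for 4 h, then extracellular luciferase luminescence.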

[8] = molecular target: Catechol O-methyltransferase (Homo sapiens) (UniProt P21964); test: Confirmatory Screen for Target Class Profiling of Small Molecule Inhibitors of Methyltransferases (AID 1745852); settings: MTase-Glo luminescence, SAH detection, recombinant enzyme; measured here: COMT max response; stronger effect = lower value
Catechol O-methyltransferase (Homo sapiens), sequence (P21964 whole entry, looked up): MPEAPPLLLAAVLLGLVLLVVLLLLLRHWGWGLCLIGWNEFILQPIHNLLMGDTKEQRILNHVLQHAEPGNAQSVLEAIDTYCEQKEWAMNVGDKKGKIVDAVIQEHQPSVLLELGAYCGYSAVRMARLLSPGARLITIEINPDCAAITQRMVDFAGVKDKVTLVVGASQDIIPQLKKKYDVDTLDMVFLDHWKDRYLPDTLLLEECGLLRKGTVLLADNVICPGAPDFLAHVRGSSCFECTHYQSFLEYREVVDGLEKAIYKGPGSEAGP

COc1ccc(-c2nc(-c3ccc(-c4cccc(Cl)c4)o3)[nH]c2-c2ccc(OC)cc2)cc1
Potency [1]: inactive

CCN(CC)Cc1ccc(C(=O)N(CCc2ccccc2OC)[C@@H]2CCNC2)cc1
Potency [1]: 13.5 µM (active)

COc1ccc(CC2NCCc3c2[nH]c2ccc(C)cc32)cc1OC (configuration not stated)
Potency [1]: 0.239 µM (active) | Potency [2]: 10.7 µM (active)

Nc1ccccc1N
Potency [3]: 35.5 µM (active) | Potency [1]: 14.6 µM (active) | Potency [2]: 35.6 µM (active)

Cc1noc(-c2ccc(-c3ccc(CC(=O)O)cc3)cc2)c1NC(=O)O[C@H](C)c1ccccc1
Potency [1]: inactive | Potency [2]: 13.5 µM (active)

CCNCc1nc2c(N)nc3ccccc3c2n1CC(C)(C)O
Potency [1]: 5.35 µM (active)

Cc1ccc(S(=O)(=O)n2ccc(-c3c(-c4ccc(Cl)cc4)noc3C)n2)cc1
Potency [1]: inactive

C=CC(=O)Nc1cc(Nc2nccc(-c3c[nH]c4ccccc34)n2)c(OC)cc1N(C)CCN(C)C
Potency [1]: inactive

CCC(CC)C(=O)Nc1sc2c(c1C#N)CCC(C(C)(C)CC)C2 (configuration not stated)
Potency [1]: inactive | Potency [4]: 9.52 µM (active) | Potency [2]: 5.35 µM (active) | Potency [5]: inactive | Potency [6]: inactive

CS(=O)(=O)c1ccc([C@H](CC2CCCC2)C(=O)Nc2nccs2)cc1
Potency [1]: 10.7 µM (active) | Potency [2]: 6.01 µM (active)

COc1ccc(-n2[nH]c(=O)c3[nH]c4cc(Cl)ccc4c(=O)c3c2=O)c(C)c1
Potency [1]: inactive | Potency [4]: inactive | Potency [2]: inactive

O=[N+]([O-])c1cn2c(n1)OCC(OCc1ccc(OC(F)(F)F)cc1)C2 (configuration not stated)
Potency [1]: inactive

CCC(C(=O)O)c1ccc(N2Cc3ccccc3C2=O)cc1 (configuration not stated)
outcome [7]: inactive | Potency [3]: inactive | Potency [2]: inactive | Potency [5]: inactive | Potency [6]: inactive

Cc1c(C(=O)Nc2ccc(N3CC(C)OC(C)C3)nc2)cccc1-c1ccc(OC(F)(F)F)cc1 (configuration not stated)
Potency [1]: inactive | Potency [2]: inactive

CC(C)(C)CCN1C[C@@H]2C(CNC(=O)c3cc(Cl)cc(Cl)c3)[C@@H]2C1 (some centres not stated)
Potency [1]: 3.79 µM (active)

NC(=O)C(CCC(F)(F)F)N(Cc1ccc(-c2ncon2)cc1F)S(=O)(=O)c1ccc(Cl)cc1 (configuration not stated)
Potency [1]: 12 µM (active) | Potency [2]: 1.51 µM (active)

Cn1nc(C(C)(C)C)cc1C(=O)NC(Cc1cccc(Cl)c1)C(=O)NCC#N (configuration not stated)
Potency [1]: 15.1 µM (active) | Potency [2]: 15.1 µM (active)

CC(C)(C)NS(=O)(=O)c1cncc(-c2cc(F)c3nc(N)nn3c2)c1
Potency [1]: inactive | Potency [2]: inactive

CC(=O)O[C@H]1C(=O)[C@@]2(C)[C@H]([C@H](OC(=O)c3ccccc3)[C@]3(O)C[C@H](OC(=O)[C@H](O)[C@@H](NC(=O)c4ccccc4)c4ccccc4)C(C)=C1C3(C)C)[C@]1(OC(C)=O)CO[C@@H]1C[C@@H]2O
outcome [7]: inactive | Potency [5]: 6.9 nM (active)

CN1CCN(C2CCC(n3cc(-c4ccc(Oc5ccccc5)cc4)c4c(N)ncnc43)CC2)CC1 (configuration not stated)
Potency [1]: 12 µM (active) | Potency [4]: inactive | Potency [2]: inactive | Potency [5]: 20.5 nM (active) and 74.2 nM (active) | Potency [6]: 72.8 nM (active) and 74.2 nM (active) | activity [8]: -15.7%

CC1CCCCN1S(=O)(=O)c1ccc(N2CCCC2=O)cc1 (configuration not stated)
Potency [1]: inactive | Potency [4]: inactive | Potency [2]: 15.1 µM (active) | Potency [5]: inactive

CC(=O)NC[C@H]1CN(c2ccc(N3CCN(C(=O)CO)CC3)c(F)c2)C(=O)O1
Potency [1]: inactive | Potency [2]: inactive

COc1cc2ncnc(Nc3ccc(O)cc3)c2cc1OC
Potency [1]: inactive | Potency [2]: inactive

CS(=O)(=O)NCC1CCC(Nc2nc3c(s2)CCSc2ccccc2-3)CC1 (configuration not stated)
Potency [1]: 10.7 µM (active)

COC(C(=O)N1Cc2[nH]nc(NC(=O)c3ccc(N4CCN(C)CC4)cc3)c2C1)c1ccccc1 (configuration not stated)
Potency [1]: inactive | Potency [4]: inactive | Potency [5]: 51.5 nM (active)

O=C(CCc1ccccc1)N1CCC(O)(Cn2cnc3cc(Cl)ccc3c2=O)CC1
Potency [1]: 4.25 µM (active) | Potency [2]: 10.7 µM (active)

CC[C@@](C)(Nc1ccnc(-c2c[nH]c3ncccc23)n1)C(=O)NCC(F)(F)F
Potency [1]: 16.9 µM (active) | Potency [2]: 21.3 µM (active)

c1cc(OCCCN2CCCCC2)ccc1CN1CCCCC1
Potency [1]: inactive | Potency [4]: inactive | Potency [2]: inactive | activity [8]: -4.16%

Cc1cccc(-c2[nH]c(Cc3cccc(C(N)=O)c3)nc2-c2ccc3nccnc3c2)n1
Potency [1]: 13.5 µM (active)

O=C(O)c1c(O)c(-c2ccccc2)nc2ccccc12
Potency [3]: inactive | Potency [1]: inactive | Potency [5]: inactive | Potency [6]: inactive

O=C(O)c1ccccc1NCCc1ccccc1
outcome [7]: inactive | Potency [3]: inactive | Potency [1]: 11 µM (active) | Potency [5]: inactive | Potency [6]: inactive

COC(=O)[C@@]1(c2ccc(C)cc2)C[C@H]1CN1CCC(O)(c2ccccc2)CC1
Potency [1]: 2.68 µM (active)

CCOCCOC(=O)/C=C/c1ccc(OC)cc1
Potency [3]: inactive | Potency [1]: inactive

CC(C)=CCCC1(C)C=Cc2c(c(C)cc3c2[nH]c2ccccc23)O1 (configuration not stated)
outcome [7]: inactive

Cc1ccc(S(=O)(=O)Nc2ccccc2N2CCCCC2)s1
Potency [1]: inactive

Cc1csc(NC(=O)c2ccc(COc3cccc(Cl)c3)o2)n1
Potency [1]: 19 µM (active) | Potency [2]: 7.56 µM (active)

Cc1cc(Nc2ncc3cc(-c4c(Cl)cccc4Cl)c(=O)n(C)c3n2)ccc1F
Potency [1]: inactive | Potency [4]: inactive | Potency [2]: 6.74 µM (active) | Potency [5]: 728 nM (active) | Potency [6]: 817 nM (active)

CS(=O)(=O)N1CCC(NC(=O)c2[nH]ncc2NC(=O)c2c(Cl)cccc2Cl)CC1
Potency [1]: inactive | Potency [4]: inactive | Potency [2]: 21.3 µM (active) | Potency [5]: 525 nM (active) | Potency [6]: 332 nM (active)

Source: PubChem BioAssay (NCATS)
